# Results as given in PMC5540273 (PLoS ONE, 2017).
# Where “and” joins values, the source holds several entries; their conditions need not be identical. Identical values can stand only once. Like-named read-outs stand apart in the source and are kept apart here.
# Tests used:
# GRK7 = conditions: concentration: 1 μM, replicates: in singlicate; n = 1
# GSK3A = conditions: n = 1
# GSK3B = conditions: n = 1
# HASPIN = tested on: T1, HASPIN; conditions: concentration: 1 μM, replicates: in singlicate; n = 1
# T1 construct: gene GSG2
# HCK = conditions: concentration: 1 μM, replicates: in singlicate; n = 1
# HIPK1 = conditions: concentration: 1 μM, replicates: in singlicate; n = 1
# HIPK2 = conditions: concentration: 1 μM, replicates: in singlicate; n = 1
# HIPK3 = conditions: n = 1
# HIPK4 = conditions: n = 1
# HPK1 = conditions: n = 1
# [1] = concentration: 1 μM, replicates: in singlicate
# [2] = concentration: 1 μM,replicates: in singlicate, 1 µM
# 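Further: KINOMEscan kinase panel screen.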
Compound,%Inh (GRK7) [%],%Inh (GSK3A; [1]) [%],%Inh (GSK3B; [1]) [%],%Inh (HASPIN) [%],%Inh (HCK) [%],%Inh (HIPK1) [%],%Inh (HIPK2) [%],%Inh (HIPK3; [1]) [%],%Inh (HIPK4; [1]) [%],%Inh (HPK1; [1]) [%],%Inh (GSK3B; 1 µM) [%],%Inh (GSK3A; [2]),%Inh (GSK3B; [2]),%Inh (HIPK3; [2]),%Inh (HIPK4; [2]),%Inh (HPK1; [2])
COc1ccc(CNC(=O)NC2CCN(c3ccnc(Nc4cc(OC)c(OC)c(OC)c4)n3)C2)cc1 (stereo not shown) [GSK1379748],0,7,0,38,0,0,8,33,0,53,–,–,–,–,–,–
CC(C)(C)c1ccc(C(=O)Nc2cn3cc(Cl)ccc3n2)cc1,0,3,0,0,1,0,0,0,0,4,–,–,–,–,–,–
CN1C(=O)C(Nc2ccc(Cl)c(C(=O)O)c2)=C(c2ccc(Cl)cc2)C1=O [SB-404290],0,6,33,21,17,19,8,34,11,0,–,–,–,–,–,–
O=C(Nc1n[nH]c2cc(-c3cccc(F)c3F)ccc12)C1CC1 [SB-733894],55,0,25,9,0,29,15,19,3,0,–,–,–,–,–,–
COc1cccc(-c2cc(-c3c[nH]nc3-c3ccccn3)ccn2)c1 [GW680338],0,3,8,23,0,11,10,22,21,25,–,–,–,–,–,–
Clc1cc(Cl)cc(Nc2ccnc(Nc3cc(Cl)cc(Cl)c3)n2)c1 [GSK175726],0,30,0,0,10,32,1,7,0,38,–,–,–,–,–,–
O=C(Nc1n[nH]c2nc(-c3nccs3)c(Br)cc12)C1CCCC1 [SB-742609],0,96.8,–,0,0,0,0,20,8,33,59,–,–,–,–,–
Fc1cc(Cl)ccc1Nc1ccnc2cc(-c3ccc(CN4CCCCC4)o3)ccc12 [GW560116],0,0,0,32,0,0,0,1,0,14,–,–,–,–,–,–
Cn1ccc2ncnc(Oc3cccc(C(=O)Nc4ccccc4)c3)c21,21,24,2,37,8,0,30,5,0,2,–,–,–,–,–,–
O=C(O)COc1ncnc2cc(-c3ccc4[nH]ncc4c3)sc12,0,25,27,41,14,45,47,47,38,7,–,–,–,–,–,–
CN(C)CCN(C)C(=O)c1cc(-c2ccncc2)c(-c2ccc(Cl)c(O)c2)o1.Cl.Cl [SB-710397],0,0,14,53,14,0,0,16,0,46,–,–,–,–,–,–
Cn1ccc2ncnc(Oc3ccc(NC(=O)Nc4ccccc4)cc3)c21,0,11,0,24,0,25,17,0,5,0,–,–,–,–,–,–
CCn1c(-c2cccnc2O)nc2cnccc21 [SB-736715],0,0,0,0,0,11,0,0,0,4,–,–,–,–,–,–
CCCc1ccc(S(=O)(=O)NC2CCN(c3ccnc(Nc4ccc(F)cc4)n3)C2)cc1 (stereo not shown) [GSK1379715],0,2,21,0,0,0,0,0,0,37,–,–,–,–,–,–
O=c1cc(N2CCOCC2)nc2n(Cc3cccc(Cl)c3Cl)ccn12 [GSK2286295],0,8,12,1,0,13,0,14,28,31,–,–,–,–,–,–
Cc1cccc(-c2nc(Nc3ccncc3)c3ccccc3n2)n1 [GW855857],0,4,0,26,11,41,0,0,19,9,–,–,–,–,–,–

Compound,%Inh (GRK7) [%],%Inh (GSK3A; [1]) [%],%Inh (GSK3B; [1]) [%],%Inh (HASPIN) [%],%Inh (HCK) [%],%Inh (HIPK1) [%],%Inh (HIPK2) [%],%Inh (HIPK3; [1]) [%],%Inh (HIPK4; [1]) [%],%Inh (HPK1; [1]) [%],%Inh (GSK3B; 1 µM) [%],%Inh (GSK3A; [2]),%Inh (GSK3B; [2]),%Inh (HIPK3; [2]),%Inh (HIPK4; [2]),%Inh (HPK1; [2])
Cc1ccccc1-n1cnc2c(N)ncnc21 [SKF-97510],0,1,0,0,0,0,0,0,0,0,–,–,–,–,–,–
O=S(=O)(c1ccc(-c2ccnc3[nH]ccc23)cc1)N1CCCC1 [GSK846226],0,15,16,12,0,45,0,48,23,25,–,–,–,–,–,–
CC1=C(C(=O)Nc2cc3cn[nH]c3cc2F)C(c2ccc(C(F)(F)F)cc2)CC(=O)N1 (stereo not shown) [GSK429286],0,10,24,0,0,0,0,13,0,29,–,–,–,–,–,–
CS(=O)(=O)c1ccc(-c2nc3n(c2-c2ccncc2)CCC3)cc1 [SKF-105942],0,0,10,0,0,0,0,8,0,37,–,–,–,–,–,–
Cc1nnc(-c2ccc3occ(-c4ccc(S(C)=O)cc4)c3c2)[nH]1 (stereo not shown),6,86,75,25,0,69,84,81,36,0,–,–,–,–,–,–
Fc1cccc(COc2nnc(-c3ccc4c(c3)CCO4)o2)c1,8,0,9,44,0,25,23,0,3,0,–,–,–,–,–,–
COC(=O)c1c(-c2ccccc2)c2cc(C(=O)O)ccc2c(=O)n1Cc1ccccc1,0,0,0,31,0,14,0,0,0,0,–,–,–,–,–,–
Cc1ccc(NC(=O)Nc2cc(C(C)(C)C)nn2-c2ccccc2)cc1 [GSK1014915],0,0,13,0,0,0,0,13,0,25,–,–,–,–,–,–
Fc1cc(Cl)ccc1Nc1ccnc2cc(I)ccc12 [GW551191],0,26,3,0,0,0,0,0,0,35,–,–,–,–,–,–
COc1cc2ncnc(Nc3ccc4nc(-c5ccccc5)[nH]c4c3)c2cc1OC.Cl [GW282450],0,0,22,0,0,6,0,32,35,1,–,–,–,–,–,–
CSc1nn2c(=O)cc(N3CCOCC3)nc2n1Cc1cccc(C(F)(F)F)c1C [GSK2363608],0,–,–,0,0,0,0,–,–,–,–,26% and 9%,12% and 25%,11% and 15%,0% and 18%,24% and 36%
Cc1ccc(C(=O)Nc2ccc(Nc3ccnc4cc(-c5ccccn5)ccc34)cc2O)cc1.Cl [GW440146],0,7,4,30,72,8,0,4,0,34,–,–,–,–,–,–
Cc1cc(NCC(c2ccccc2)c2ccccc2)nc(NCc2ccc(C(F)(F)F)cc2)n1 [GW497681],0,4,0,0,0,0,0,0,0,23,–,–,–,–,–,–
COc1cc2nccc(Nc3ccc(NC(=O)c4ccc(C)cc4)c(O)c3)c2cc1OC.Cl [GW440132],0,4,0,0,0,6,0,0,3,24,–,–,–,–,–,–
Cl.O=C(Nc1cccc(-c2nn3ncccc3c2-c2ccnc(Nc3cccnc3)n2)c1)c1c(F)cccc1F [GSK312879],0,48,25,0,52,0,0,11,0,31,–,–,–,–,–,–
